Records with an inconclusive call do not appear. Values without a mark were called inactive. Activity calls are given as the source filed them. Calls come from the whole dose curve; as a rule, active = well fitted inhibition curve with a large enough effect; inconclusive = small, poorly fitted or top-dose-only effect; inactive = flat fitted curve, though single readings scatter.

Holding throughout (assay): Cytotoxic Profiling of Annotated Libraries Using Quantitative High-Throughput Screening (AID 1296008); note: nearly all actives have a fitted effect of over 60% in size
Settings in all cases: Five cell lines viability, CellTiter-Glo ATP luminescence, 48-72 h; max response: active compounds read low
(In general: In ATP-based viability assays light output follows the ATP content of the culture.)

The subject of one test is CRL-7250. The gist of the method: (§1)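 Cells exposed to compounds for 48 or 72 hr at 37 degrees Celsius. Viability read as ATP-coupled luminescence with CellTiter-Glo after 10 min at room temperature.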
The next test concerns HEK293. The gist of the method: as §1
The subject of the next test is HaCat. The gist of the method: as §1
The test system of the next test is KB-3-1. The method in brief: as §1
The next test concerns NIH3T3. The method in brief:
as §1
% is set by controls: 0 for no effect and ±100 for the full control effect; potency is the fitted concentration of half-maximal effect.

On to `O=S(=O)(O)c1ccc(Nc2ncnc3c2ncn3[C@@H]2O[C@H](CO)[C@@H](O)[C@H]2O)cc1`, for which the compound was called inactive in the test with CRL-7250, in the test on KB-3-1 and in the test with NIH3T3. The max response with HEK293 is -6.97%; in the test on HaCat, -25.7%.

For the compound `N#Cc1ccc(C2CCCc3cncn32)cc1` (stereo not given), the figures for the max response with CRL-7250, with HEK293 and in the test on HaCat were -28.9%, -80.6% and 3.15%, respectively. The outcome in the test with KB-3-1 and in the test on NIH3T3 was inactive.

As to `CCC(C)C(=O)O[C@H]1C[C@](C)(O)[C@]23OC(C)(C)[C@H](C[C@H](OC(=O)c4ccccc4)[C@]2(COC(C)=O)[C@H]1OC(=O)C(C)CC)[C@H]3OC(C)=O` (stereo not given in full), the max response was -7.32% in the test on CRL-7250, -12.8% with HEK293 and 4.39% in the test on NIH3T3. Also, the compound was classed as inactive with HaCat and in the test with KB-3-1.

Consider `C[C@@H]1[C@H]2[C@H](O[C@@H]3O[C@H](CO)[C@@H](O)[C@H](O)[C@H]3O)OC=C(C(=O)O)[C@H]2C[C@@H]1OC(=O)/C=C/c1ccc(O)cc1`, for which the max response is -1.73% with CRL-7250, -1.65% in the test with HaCat, 7.88% in the test on KB-3-1 and 1.42% in the test with NIH3T3. Also, the compound was called inactive with HEK293.

Regarding `CC(=O)OCC(Cc1ccccc1)NC(=O)C(Cc1ccccc1)NC(=O)c1ccccc1` (stereo not given), the result in the test with CRL-7250, in the test with HaCat and in the test with NIH3T3 was inactive. The values for the max response with HEK293 and in the test with KB-3-1 were -2.31% and -0.456%, respectively.

Regarding `COC(=O)C1=COC(OC2OC(CO)C(O)C(O)C2O)C2C(COC(=O)/C=C/c3ccc(O)c(O)c3)C(O)C(O)C12` (stereo not given), the outcome with CRL-7250, with HaCat and in the test with KB-3-1 was inactive. The max response was 0.488% with HEK293 and 2.28% in the test on NIH3T3.

As for `COc1cc(/C=C/C(=O)O[C@H]2[C@H](O)[C@@H](CO)O[C@@]2(CO)O[C@H]2O[C@H](CO)[C@@H](O)[C@H](O)[C@H]2O)cc(OC)c1O`, the compound was called inactive with CRL-7250 and in the test with NIH3T3. The max response with HEK293 is -9.27%; with HaCat it was -10.1%; with KB-3-1 it was 3.15%.

Regarding `CC1=CC(=O)C2C(C)(C)CCC[C@]2(C)[C@H]1CC[C@H](C)CC(=O)O` (stereo not given in full), the max response was -2.16% in the test on CRL-7250 and -12.7% with HEK293. Also, the compound was called inactive in the test with HaCat, in the test with KB-3-1 and in the test with NIH3T3.

As for `COc1ccc(CCc2nc3cc(-c4c(C)noc4C)ccc3n2C[C@H](C)N2CCOCC2)cc1Cl`, the max response with CRL-7250 was -8.27%; in the test with KB-3-1, -12.6%. Moreover, the Potency with HEK293 is 18.4 µM (active). For the same compound, the compound was classed as inactive in the test on HaCat and in the test on NIH3T3.

On to `CCNC(=O)OC1CCN(c2nncc3cc(OC)c(OC)cc23)CC1`, for which the max response is -1.25% in the test with CRL-7250, 2.54% with HEK293 and -16.1% in the test with HaCat. Further, the compound was called inactive in the test with KB-3-1 and in the test with NIH3T3.

Consider `CC1(O)CC(O)C2C(C(=O)O)=COC(OC3OC(CO)C(O)C(O)C3OC(=O)/C=C/c3ccc(O)cc3)C21` (stereo not given), for which the max response in the test with CRL-7250 is 2.15%; in the test with HEK293, 1.1%; in the test on KB-3-1, 6.91%. In addition, the outcome in the test with HaCat and with NIH3T3 was inactive.

Regarding `COC(=O)C1=CO[C@@H](O[C@@H]2O[C@H](CO)[C@@H](O)[C@H](O)[C@H]2O)[C@@H]2C(C)CC(=O)[C@]12O` (stereo not given in full), the max response was 4.9% with CRL-7250, -0.581% in the test with HEK293 and 1.82% in the test on KB-3-1. The compound was classed as inactive in the test with HaCat and in the test with NIH3T3.

With `CC(=O)c1c(C)cccc1O[C@@H]1O[C@H](CO)[C@@H](O)[C@H](O)[C@H]1O`, the max response was 1.88% in the test on CRL-7250, -3.42% in the test with HEK293 and 7.75% with KB-3-1. For the same compound, the call with HaCat and in the test on NIH3T3 was inactive.

For `CC(=O)N[C@H](Cc1c[nH]c2ccccc12)C(=O)OCc1cc(C(F)(F)F)cc(C(F)(F)F)c1`, the max response was -4.46% with CRL-7250 and -2.25% in the test with HEK293. Moreover, the result in the test on HaCat, in the test on KB-3-1 and in the test with NIH3T3 was inactive.

Turning to `C[C@H](/C=C/[C@@]1(O)[C@H](C)CC(=O)CC1(C)C)O[C@@H]1O[C@H](CO[C@@H]2OC[C@@H](O)[C@H](O)[C@H]2O)[C@@H](O)[C@H](O)[C@H]1O`, the call in the test with CRL-7250, in the test with HaCat and with KB-3-1 was inactive. The max response in the test with HEK293 was -7.74%; in the test on NIH3T3, -1.42%.

With `CC1CCC2(C(=O)O)CCC3(C)C(=CCC4C5(C)CCC(O)C(C)(C(=O)O)C5CCC43C)C2C1(C)O` (stereo not given), the figures for the max response in the test on CRL-7250, in the test on HEK293 and with KB-3-1 were -10.9%, -11.5% and 3.72%, respectively. In addition, the result with HaCat and with NIH3T3 was inactive.

With `COc1cccc2c1c(O)c(C(=O)N(C)c1ccc(C(F)(F)F)cc1)c(=O)n2C`, the max response in the test with CRL-7250 was -1.12%; with HEK293, 3.79%; in the test with KB-3-1 it was 0.95%; with NIH3T3, 2.51%. Also, the compound was called inactive in the test on HaCat.

On to `CO[C@@H]1[C@]2(O)C(=O)N3/C=C\C(C)(C)c4[nH]c5ccccc5c4/C=C\3C(=O)N2[C@]23[C@H](CO)C(C)(C)N2c2ccccc2[C@]13O`, for which the max response in the test on CRL-7250 was 1.93%; in the test with HEK293, 0.736%; in the test on HaCat, -14.4%; in the test with KB-3-1 it was 7.79%. In addition, in the test with NIH3T3, the call was inactive.

For the origin of these results see PubChem BioAssay (NCATS).
